UDG counter: counter-screen for AID inhibitors: uracil-DNA glycosylase inhibition; actives 0.14% (n = 91,000); AID 1347430; Potency, µM (series often up to 115 µM), inactives show top-dose activity change, negative = inhibition, most hits filed as inhibitors; FRET deamination/UDG coupled assay, UDG read, 4 h; note: nearly all actives have a fitted effect of over 65% in size
AID inh: inhibitors of human activation induced cytidine deaminase; Q9GZX7; AID deamination FRET fluorescence, UDG-coupled, 4 h; Potency, µM (doses to about 115 µM), most hits filed as inhibitors; AID 1347428; actives 0.32% (n = 91,000); note: nearly all actives have a fitted effect of over 25% in size
Target sequence (Q9GZX7 whole entry, looked up): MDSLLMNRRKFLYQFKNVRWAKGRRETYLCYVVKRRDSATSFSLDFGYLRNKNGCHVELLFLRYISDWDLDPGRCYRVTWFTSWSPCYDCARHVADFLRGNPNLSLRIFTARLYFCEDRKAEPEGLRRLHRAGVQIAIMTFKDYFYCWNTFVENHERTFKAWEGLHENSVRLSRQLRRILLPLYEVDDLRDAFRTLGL
Numbers without * were called inactive; i = inactive; u = inconclusive; [ ] = another dose, or the depositor's remark. Most compounds without a hit are left out; they make up all but 0.47% or so of the library. Calls come from the whole dose curve; as a rule, active = well fitted curve in the direction sought with a large enough effect; inconclusive = small, poorly fitted or top-dose-only effect, or another doubt; inactive = no such curve, though single readings can be large; an effect the other way counts as inactive or inconclusive. % is set by controls: 0 for no effect and ±100 for the full control effect; potency is the fitted concentration of half-maximal effect.

SMILES	UDG counter	AID inh
Cc1cccc(OCC(=O)Nc2cc(-c3nn(C)c(=O)c4ccccc34)ccc2N2CCOCC2)c1	89µM*	u
CCN(CC)S(=O)(=O)c1ccc(C)c(NC(=S)N(c2ccccc2)C(C)C)c1	9%	i
O=C(NNC(=S)NCc1ccccc1)c1ccc2ccccc2c1	-2%	i
Clc1cccc(-n2cc(-c3ccccc3)c3c(NC4CCCC4)ncnc32)c1	-1%[57.5 µM]	u
CCOc1ccc(-c2noc(CSc3nnc(-c4ccccc4)n3-c3ccccc3)n2)cc1	-1%	i
Cn1ncc2c(SCc3nc4ccccc4n3C(F)F)ncnc21	3%	i
C/C(=C/C(=O)C(F)(F)F)N1CCN(c2ccccc2F)CC1	7%	i
COc1ccc(Nc2ncc3c(n2)CCN(Cc2cc(Br)cs2)C3)c(OC)c1	89µM*	u
Cc1c(Cl)cccc1-n1ncc(C(=O)N2CCN(c3ncccn3)CC2)c1C1CCN(C(=O)OC(C)(C)C)CC1	-9%	i
CCCNc1nc(-c2cc(C)n(NC(=O)c3nn(C)c(=O)c4ccccc34)c2C)cs1	66%	i
O=C(COc1ccc(Cl)cc1Br)Nc1ncn[nH]1	-1%	i
COC(=O)CSc1cc(C(C)(C)C)c(O)c(C(C)(C)C)c1	-2%	i
COc1ccccc1N1CCN(C(=O)c2cc3c(-c4ccccc4F)nn(C)c3s2)CC1	-13%	u
COc1ccc(Nc2nc3ccccc3nc2NS(=O)(=O)c2ccc(NC(C)=O)cc2)cc1OC	-3%	i
CC12CCC(C(=O)Nc3ccccc3)(CC1=O)C2(C)C (stereo unspecified)	6%	i
COc1ccc(C2CC(=O)Nc3ccsc32)cc1OCC(N)=O (stereo unspecified)	-1%	i
CCn1cc2nc(SCc3ccc(F)cc3)n(CCc3ccccc3)c(=O)c2n1	-14%	35µM*
Cc1csc(NC(=O)CSc2c3c(nc4cc(Cl)ccc24)CCCC3)n1	0%	i
CCOC(=O)N1CCc2c(sc(NCc3cccc(F)c3)c2C(=O)Nc2ccc(OC)cc2)C1	u	i
CC(=O)O[C@H]1C[C@@H]2CC[C@@H]3[C@H](CC[C@@]4(C)[C@H]3C[C@H]([N+]3(C)CCCCC3)[C@@H]4OC(C)=O)[C@@]2(C)C[C@@H]1[N+]1(C)CCCCC1	-8%	22µM*
COc1ccccc1CN1CCC(CNC(=O)c2cnn(-c3ccc(Cl)cc3)c2C2CCN(C(=O)OC(C)(C)C)CC2)CC1	u	45µM*
COc1ccc(C2CC(=O)Nc3nc(N)sc32)cc1OC1CCCC1 (stereo unspecified)	-16%	u
CC(C)(C)c1ccc(C(=O)NCC(c2cccs2)S(=O)(=O)c2cccs2)cc1 (stereo unspecified)	-4%	u
COc1ccc(C2CC(=O)Nc3nc(N)sc32)cc1OCc1ccccc1Cl (stereo unspecified)	-6%	40µM*
O=S(=O)(NC1c2ccccc2Oc2ccccc21)c1cccs1	3%	i
SMILES	UDG counter	AID inh
CS(=O)(=O)Cc1ccc(CNCc2ccccc2Cl)cc1	16µM*	i
Nc1nc(SCc2nc(-c3cccc(C(F)(F)F)c3)no2)n[nH]1	-5%	i
CC1CCC(=NNC(=O)C2CC2)CC1 (stereo unspecified)	-8%	i
C=Cc1ccc(CSc2nc(-c3ccc(Cl)cc3)nc3c2Cc2c(CO)cnc(C)c2O3)cc1	-9%	i
CCOc1ccc(-n2c(C)nc3cc(C(=O)NCc4ccc(C)cc4)ccc32)cc1	-15%	32µM*
CCOc1ccc(-n2c(SCc3nc(-c4ccc(OC)cc4)no3)nnc2-c2ccncc2)cc1	79µM*	u
CCC(C)c1ccc(OCC(=O)Nc2cccc(-c3nc4ncccc4o3)c2)cc1 (stereo unspecified)	-17%	32µM*
COc1ccc(-c2noc(CSc3nnc(C)n3-c3ccc(C)cc3)n2)cc1OC	u	i
O=C(O)c1c(-c2ccccc2)oc2ccc(OCc3c(F)cccc3Cl)cc12	-16%	79µM*
CCOc1cccc2c(C)nc(Nc3nc(C)c(CC)c(=O)[nH]3)nc12	-7%	50µM*
O=C(Nc1ccc(OC(F)(F)F)cc1)C1CCN(S(=O)(=O)c2cccs2)CC1	u	i
Cc1ccc(C)c(CSc2ccc3nnc(CCNS(=O)(=O)c4ccccc4)n3n2)c1	25%	u
CC1Cc2ccccc2N1S(=O)(=O)c1nnc(NC(=O)c2ccccc2Br)s1 (stereo unspecified)	7%	45µM*
Cc1ccc2nc(N3C(=O)C(O)=C(C(=O)c4ccco4)C3c3ccc(O)cc3)sc2c1 (stereo unspecified)	2%	i
O=C(NCC(=O)N(Cc1ccsc1)C1CC1)c1ccccc1	8%	i
O=C(CSc1nnc(-c2ccccc2)o1)N1CCCc2ccccc21	-6%	u
CCCN(CCC)CCNC(=O)c1cc2c(-c3ccc(Cl)cc3)nn(C)c2s1	-23%[57.5 µM]	u

Assay outcomes: PubChem BioAssay, National Center for Advancing Translational Sciences (NCATS)
